High-throughput results (PubChem BioAssay)
This is a sample that favours compounds with a hit; in the whole collection about 7.5% have one here.
Gal4-VP16 FLuc: VP16 counterscreen qHTS for inhibitors of ROR gamma transcriptional activity. Potency, µM (highest dose often 53.6 µM), hits mostly inhibitors. 3.5% of 310,000 active. Drosophila S2 Gal4-VP16 UAS-luciferase, luminescence, 20 h;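 further: Gal4-VP16 expression switched on by copper sulfate through the metallothionein promoter; nearly all actives have a fitted effect of over 50% in size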
TSHR antag: Antagonists of the Thyroid Stimulating Hormone Receptor: HTS campaign. Thyrotropin receptor (Homo sapiens), P16473. AID 504810, 2011. activity change, negative = inhibition, % at 11.5 µM. TSHR-expressing cells, TSH-stimulated cAMP HTRF, 2 h; active compounds read low. 0.2% of 330,000 active;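 active means activity change below a set negative limit, meaning inhibition stronger than a set level, cut at about -70% in these data; inconclusive means activity change between two set negative limits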
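Antagonism was scored as loss of TSH-driven cAMP in TSHR cells, stimulated with 4nM TSH (EC80) for 2 hours at 37 deg C and detected by homogeneous HTRF competition immunoassay.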
RORgamma inh: qHTS for inhibitors of ROR gamma transcriptional activity. Nuclear receptor ROR-gamma (Mus musculus), P51450. Drosophila S2 Gal4-RORgamma UAS-luciferase reporter, 20 h. Potency, µM (series often up to 53.6 µM), usual class: inhibitors. 5.4% of 310,000 active. AID 2551, 2010; further: nearly all actives have a fitted effect of over 60% in size
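Read-out: Photinus luciferase luminescence; inhibitors lower reporter signal. Insect Schneider cells with Gal4-ROR gamma fusion under metallothionein promoter, UAS reporter; 700 uM final copper sulfate induction, 20 hr, ambient temperature.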
B2AR arrestin: qHTS assay of beta-arrestin-biased ligands of beta2-adrenergic receptor; beta-arrestin recruitment to beta2AR, cell-based reporter; Beta-2 adrenergic receptor (Homo sapiens), P07550; 0.02% of 330,000 active; Potency, µM (series often up to 46.1 µM), most hits filed as activators; further: nearly all actives have a fitted effect of over 65% in size
Target sequence (P07550 whole entry, looked up): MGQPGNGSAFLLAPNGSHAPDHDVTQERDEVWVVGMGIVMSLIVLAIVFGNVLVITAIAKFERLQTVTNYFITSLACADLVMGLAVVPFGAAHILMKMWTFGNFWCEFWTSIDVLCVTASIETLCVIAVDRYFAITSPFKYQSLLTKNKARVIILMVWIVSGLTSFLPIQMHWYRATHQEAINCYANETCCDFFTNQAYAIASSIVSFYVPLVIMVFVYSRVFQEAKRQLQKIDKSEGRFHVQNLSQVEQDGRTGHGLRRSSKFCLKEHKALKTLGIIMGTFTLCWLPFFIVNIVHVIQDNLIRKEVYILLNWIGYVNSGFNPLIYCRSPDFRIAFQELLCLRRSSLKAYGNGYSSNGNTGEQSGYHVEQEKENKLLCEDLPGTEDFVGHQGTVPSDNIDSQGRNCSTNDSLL
ELG1 repair inh: qHTS screen for small molecules that inhibit ELG1-dependent DNA repair in human embryonic kidney (HEK293T) cells expressing luciferase-tagged ELG1; HEK293T ELG1-luciferase reporter, luminescence, 16 h; DNA damage induced by 5-fluorouridine; Potency, µM (titrated, usually from 46.1 µM), usual class: inhibitors; 2.3% of 330,000 active; further: nearly all actives have a fitted effect of over 55% in size
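Quantitative HTS, concentration-response format. 2,000 cells/well co-treated with 5-fluorouridine and compound, 16 hr in 5% CO2 at 37 °C; ONE-Glo luminescence read after 30 min.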
Numbers stand for hits; . = inactive; ? = inconclusive; / = no result given; [ ] = dose if it differs, or a comment. Unless noted, the call rests on the fitted dose curve; in most records, active means well fitted curve in the direction sought with a large enough effect; inconclusive means small, poorly fitted or top-dose-only effect, or another doubt; inactive means no such curve, though single readings can be large; an effect the other way counts as inactive or inconclusive.

SMILES	Gal4-VP16 FLuc	TSHR antag	RORgamma inh	B2AR arrestin	ELG1 repair inh
S=C(NCCc1c[nH]c2ccccc12)NC1CCCCC1	.	.	14µM	.	.
CC(C)(C)N1C(=O)[C@H]2[C@H]3[C@H](O)[C@H](O)C/C(=N/OCc4ccccc4)[C@@H]3CC[C@@H]2C1=O	.[10 µM]	/	.[10 µM]	/	/
S=C(c1cn(CCOc2cccc3ccccc23)c2ccccc12)N1CCCC1	?	.	11.2µM	.	.
CC(=O)NNc1nc2ccccc2s1	.	.	.	.	.
O=C(CSc1n[nH]c(-c2ccncc2)n1)Nc1ccccc1Cl	/	.	/	.	.
CCC/C(=N/NC(=O)c1csc(C)c1C)c1ccc(Cl)s1	?	.	15.8µM	.	?
O=C(CSc1ncnc2c1oc1ccccc12)NCc1ccco1	20µM	.	?	.	.
O=C(Cc1ccc(Cl)cc1Cl)Nc1ccncc1	5.6µM	.	?	.	.
COc1ccc(NC(C)=O)cc1NC(=O)C1CCN(C(=O)Nc2ccccc2)CC1	/	.	/	.	.
CCOC(=O)/C(C#N)=C\c1cccnc1	.	.	.	.	.
Cc1ccc(Cl)cc1NC(=S)N(Cc1ccco1)C(C)c1cccs1 (stereo not given)	7.08µM	.	3.55µM	.	?
COCCn1c(C)cc(C(=O)COC(=O)c2cccc(O)c2)c1C	0.63µM	.	0.35µM	.	?
COc1ccc(-c2nc3ncnn3cc2C)cc1F	.	.	.	.	.
CCOC(=O)CSc1nc(-c2ccc(OC)cc2)ns1	.	.	10µM	.	?
O=C(CCCN1C(=O)c2cccc3cccc(c23)C1=O)N1CCN(c2ccccc2)CC1	.	.	.	.	?
CCN(CC)C(=O)Cn1cnc2sc(C)c(S(=O)(=O)N3CCC(C)CC3)c2c1=O	.	.	.	.	.
Cc1ccc2nc(C3CCCCC3)[nH]c2c1	?	.	?	.	?
O=C(Nc1ccc(N2CCN(C(=O)c3ccco3)CC2)cc1)c1ccc(Br)cc1	.	.	.	.	.
CC(C)(C)C(=O)Nc1ccc(-c2cn3ccsc3n2)cc1	4.47µM	.	4.47µM	.	?
Cc1ccc(N2CC(C)Cn3c2nc2c3c(=O)[nH]c(=O)n2C)cc1C (stereo not given)	.	.	.	.	9.2µM
CCOc1ccc(-c2[nH]ncc2-c2ccc(Cl)cc2)c(O)c1	?	.	11.2µM	.	.
CCc1nc2ccccc2c(C(=O)OCC(=O)C(C)(C)C)c1C	.	.	.	.	?
CCN1CCN(CCCNC(=O)c2ccc(/C=C3/Sc4ccccc4N(Cc4ccccc4F)C3=O)cc2)CC1	?	.	?	.	.
CC(NC(=S)Nc1ccccc1Cl)C(c1ccccc1)N1CCOCC1 (stereo not given)	?	.	4µM	.	.
O=C(CN1C(=O)C2CCCCC2C1=O)Nc1nc(-c2ccccn2)cs1 (stereo not given)	.	.	?	.	?
SMILES	Gal4-VP16 FLuc	TSHR antag	RORgamma inh	B2AR arrestin	ELG1 repair inh
Cc1noc(C)c1CCC(=O)N1CCCC(CCC(=O)NCc2ccc(F)c(F)c2)C1 (stereo not given)	.	.	.	.	.
CC(C)(C)C(=O)Cn1ncc(N2CCCC2)c(Br)c1=O	.	.	.	.	?
COc1ccc(Br)cc1C1CC(=O)N2CN(C)CSC2=C1C#N (stereo not given)	.	.	15.8µM	.	.
CCc1ccc(-n2cc(-c3ccc(F)cc3)[n+]3c2SCCC3)cc1	?	.	.	.	4.6µM
COc1ccc(/C=N/Nc2nc3ccccc3o2)cc1O	?	.	11.2µM	.	?
S=C(NCCCNC(=S)Nc1ccccc1)Nc1ccccc1	.	.	?	.	.
COc1ccc2cnoc(=O)c2c1OC	.	/	.	/	/
O=c1c2c([nH]c3ccccc13)CCCCC2	17.8µM	.	?	.	?
OCCN(CCO)c1ccc(C(c2ccccc2Cl)c2ccc(N(CCO)CCO)cc2Cl)c(Cl)c1	?	.	14.1µM	.	.
Cc1cc(=O)n2cccc(O)c2n1	1.78µM	.	0.891µM	?	?
O=C(CSc1nnc(Cc2cccs2)n1CCc1ccccc1)N1CCCc2ccccc21	.	.	?	.	20.6µM
Cc1nn(C)c(C)c1/C=N/NC(=O)CCn1nc(C)c([N+](=O)[O-])c1C	3.5µM	.	.	.	.
Cc1cccc(C)c1O	.	/	.	/	/
c1ccc(-c2nc(-c3ccccn3)nc(-c3ccccn3)n2)nc1	.	.	.	.	?
C/C(=N\NC(=O)c1cccc([N+](=O)[O-])c1)c1ccco1	.	.	?	.	?
O=S(=O)(NCC1(N2CCOCC2)CCCCC1)c1ccc(F)c(F)c1F	/	.	/	.	.
CCOC(=O)C1(Cc2ccccc2C)CCCN(C(=O)c2ccc3nccnc3c2)C1 (stereo not given)	.	.	.	.	23.1µM
COc1ccccc1/C=N/NC(=O)c1ccccc1Cl	.	.	.	.	.
Cc1ccc(C2CC(=O)Oc3c(C(C)C)ccc(C)c32)cc1 (stereo not given)	.	/	.	/	/
CC(=O)N1CCC2(CC1)CN(c1cccc(-c3ccccc3)c1)C2	13µM	/	.	/	/
CCn1c(CN(C)c2ccccc2)nc2ccccc21	22µM	.	10µM	.	.
O=C(Nc1nccs1)c1ccc(CSc2nnnn2-c2ccccc2)cc1	14.1µM	.	?	.	23.1µM
COc1cc2c(cc1OC)-c1cc(Nc3ccc(N(C)C)cc3)nc(=O)n1CC2	.	.	.	.	?
Cc1nnc(N2C(=O)c3cccc4c([N+](=O)[O-])ccc(c34)C2=O)s1	3.16µM	?	3.98µM	.	?
Cc1ccc(Cl)cc1N1CCN(C(=O)c2ccccc2SCC(=O)N2CCCC2)CC1	/	.	/	.	.
O=c1c(Cl)c(N2CCCCC2)cnn1-c1nc2ccccc2[nH]1	1.26µM	.	0.891µM	.	?
Cc1ccc(NC(=O)CSc2n[nH]c(-c3ccncc3)n2)c(C)c1	.	.	.	.	.
